Results taken from PubChem BioAssay.
Active and inactive are the calls of the source.

What was measured:
[1] = test system: Human papillomavirus type 1a protein E7 (residues 44-93); assay: HPV1a E7 fragment binders on microarrays, primary screen, biochemical, small-molecule microarray, residues 44-93, 635 nm fluorescence (AID 1108); conditions: small-molecule microarray binding, fluorescence 635 nm; higher = more signal;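 note: E7 fragment applied at 1 µg/mL in TBST for 1 h at 4 C; score combines spot fluorescence with its signal to noise ratio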
[2] = modulators of HCV replicon luciferase signal, primary screen, HCV replication inhibitor project, Huh7 cells, luciferase reporter (AID 1109); conditions: 48 h, higher = more signal;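 note: huh7 hepatoma cells harbouring a luciferase neomycin HCV replicon reporter; luciferase luminescence as measure of HCV replicon replication; test concentration not given here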
[3] = target: Left-right determination factor 2 (Homo sapiens) (UniProt O00292); assay: LEFTY2 binders on small-molecule microarrays, primary screen, biochemical, small-molecule microarray, 635 nm fluorescence scan (AID 1110); conditions: LEFTY2 binding, higher = more signal
[4] = target: Calmodulin-1 (Homo sapiens) (UniProt P0DP23); assay: CALM1 binders on microarrays, EGTA buffer, profiling panel, biochemical, small-molecule microarray, Cy5-labelled CALM1 (AID 1111); conditions: Cy5-CALM1 binding fluorescence, higher = more signal;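 note: labelled calmodulin applied in Tris saline Tween buffer holding calcium plus EGTA and DTT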
[5] = target: Calmodulin-1 (Homo sapiens) (UniProt P0DP23); assay: calcium-bound CALM1 binders on microarrays, profiling panel, artefact control for SMM control-protein annotation, biochemical, small-molecule microarray, Cy5-labelled CALM1, plus calcium (AID 1112); conditions: Cy5-CALM1 binding fluorescence, higher = more signal;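 note: score merges spot fluorescence with signal to noise from triplicate slides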
[6] = small-molecule microarray binders of probe aWnt5a, primary screen, biochemical, biotinylated probe, 635/667 nm fluorescence (AID 1113); conditions: higher = more signal;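 note: score merges 667 nm fluorescence intensity with signal-to-noise per printed feature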
[7] = small-molecule microarray binders of probe aShh, primary screen, biochemical, biotinylated probe, 635/667 nm fluorescence (AID 1114); conditions: higher = more signal;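 note: probe is biotin-labelled aShh protein from a stem cell growth factor screen; measures binding of labelled protein to compounds printed on the slide; score merges feature fluorescence at 667 nm with signal-to-noise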
[8] = small-molecule microarray binders of probe aNog, primary screen, biochemical, biotinylated probe, 635/667 nm fluorescence (AID 1115); conditions: higher = more signal;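 note: probe is biotinylated aNog protein used at 0.15 µg/mL for 1 h at 4 C; z-score combines 667 nm fluorescence of each spot with its signal to noise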
[9] = target: Torsin-1A-interacting protein 1 (Homo sapiens) (UniProt Q5JTV8); assay: LAP1 binders from COS7 cell lysate, primary screen, small-molecule microarray, 635/667 nm fluorescence (AID 1116); conditions: COS7-hLAP1 lysate binding, 635 nm fluorescence, higher = more signal
[10] = target: Alpha-bungarotoxin (Bungarus multicinctus) (UniProt P60615); assay: alpha-bungarotoxin binders on microarray, profiling panel, artefact control for SMM control protein annotation, biochemical, small-molecule microarray, Alexa647 label, 635/667 nm fluorescence (AID 1117); conditions: alpha-BTX-A647 binding fluorescence, higher = more signal
[11] = target: Albumin (Bos taurus) (UniProt P02769); assay: bovine serum albumin binders on microarray, profiling panel, artefact control for SMM control protein annotation, biochemical, small-molecule microarray, Alexa647 label, 635/667 nm fluorescence (AID 1118); conditions: BSA-A647 binding, fluorescence 635 nm, higher = more signal;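 note: score merges 667 nm emission intensity and signal-to-noise per printed compound spot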
[12] = small-molecule microarray binders of probe aXIP, primary screen, biochemical, NeuroSMM set, 635/667 nm fluorescence (AID 1119); conditions: higher = more signal, called active from +8 up or from −8 down;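 note: probe is the protein aXip251-270 applied at 1 µg/mL to compound-printed slides; binding of probe to printed compounds measured as 667 nm fluorescence plus signal to noise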
[13] = small-molecule binders of probe aNOTCH3, primary screen, biochemical, small-molecule microarray, 635/667 nm fluorescence (AID 1120); conditions: higher = more signal;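 note: probe is a biotin-tagged antibody raised against NOTCH3 rather than NOTCH3 protein; score merges spot fluorescence near 667 nm with spot signal to noise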
[14] = small-molecule binders of probe aNOTCH2, primary screen, biochemical, small-molecule microarray, 635/667 nm fluorescence (AID 1121); conditions: higher = more signal;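 note: score merges feature fluorescence read at 667 nm with its signal to noise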
[15] = target: Carbonic anhydrase 2 (Homo sapiens) (UniProt P00918); assay: CAII small-molecule binders, profiling panel, biochemical, small-molecule microarray, Alexa647-labelled CAII (AID 1122); conditions: CAII-A647 binding fluorescence, higher = more signal
[16] = COS7 lysate on small-molecule microarray, probe aHis, 635 nm (AID 1123); conditions: COS7 cell lysate, fluorescence, higher = more signal;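 note: z-score combines 667nm fluorescence intensity with signal-to-noise per printed compound spot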
[17] = compound binding in COS7 lysate, probe aLAP1, primary screen, cell lysate, small-molecule microarray (AID 1124); conditions: probe aLAP1, fluorescence, higher = more signal;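 note: lysate comes from COS7 cells expressing LAP1 and is applied at 0.3 µg/mL; score merges spot fluorescence near 667 nm with signal-to-noise over triplicate slides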
[18] = test system: Sam68 (KHDRBS1); assay: Sam68 small-molecule binders, primary screen, biochemical, small-molecule microarray, 635 nm fluorescence (AID 1125); conditions: small-molecule microarray binding, higher = more signal;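 note: score merges 667 nm channel intensity with signal to noise over triplicate slides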
[19] = test system: Chordin-like protein 2 (CHRDL2); assay: CHRDL2 small-molecule binders, primary screen, biochemical, small-molecule microarray, 635 nm fluorescence (AID 1126); conditions: small-molecule microarray binding, fluorescence 635 nm; higher = more signal;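 note: printed compound slides probed with Chrdl2 protein at 4 µg/mL for 1 h at 4 C; score merges 667 nm emission intensity with signal to noise over three replicate slides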
[20] = target: Concanavalin-A (Canavalia ensiformis) (UniProt P02866); assay: ConA small-molecule binders, primary screen, artefact control for SMM control protein annotation, biochemical, small-molecule microarray, Alexa647 label, 635 nm (AID 1127); conditions: ConA-A647 binding fluorescence, higher = more signal;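 note: z combines 667 nm emission intensity with signal-to-noise across three replicate slides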
Concanavalin-A (Canavalia ensiformis), sequence (P02866 whole entry, looked up): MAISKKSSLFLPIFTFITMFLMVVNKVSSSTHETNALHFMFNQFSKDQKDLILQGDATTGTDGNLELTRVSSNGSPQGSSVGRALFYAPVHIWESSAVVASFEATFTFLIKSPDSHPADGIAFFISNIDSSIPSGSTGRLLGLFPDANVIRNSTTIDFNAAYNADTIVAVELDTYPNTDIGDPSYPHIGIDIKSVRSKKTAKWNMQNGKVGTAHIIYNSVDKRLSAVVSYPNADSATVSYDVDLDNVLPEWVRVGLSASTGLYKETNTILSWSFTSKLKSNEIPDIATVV

Albumin (Bos taurus), sequence (P02769 whole entry, looked up): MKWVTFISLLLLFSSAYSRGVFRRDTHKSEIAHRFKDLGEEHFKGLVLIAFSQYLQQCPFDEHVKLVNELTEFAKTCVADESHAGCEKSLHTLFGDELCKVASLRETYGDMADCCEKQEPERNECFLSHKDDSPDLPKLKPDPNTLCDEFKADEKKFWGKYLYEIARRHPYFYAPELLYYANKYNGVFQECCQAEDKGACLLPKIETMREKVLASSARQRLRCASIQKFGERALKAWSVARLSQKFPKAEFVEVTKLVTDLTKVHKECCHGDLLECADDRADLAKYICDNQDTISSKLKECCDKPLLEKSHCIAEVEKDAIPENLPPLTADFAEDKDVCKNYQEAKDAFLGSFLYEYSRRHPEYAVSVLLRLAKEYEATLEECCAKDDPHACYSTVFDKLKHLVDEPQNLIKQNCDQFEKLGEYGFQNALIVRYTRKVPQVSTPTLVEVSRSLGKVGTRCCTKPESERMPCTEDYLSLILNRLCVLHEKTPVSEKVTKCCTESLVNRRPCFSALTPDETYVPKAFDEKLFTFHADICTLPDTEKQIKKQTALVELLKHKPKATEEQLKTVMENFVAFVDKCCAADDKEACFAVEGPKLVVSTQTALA
Alpha-bungarotoxin (Bungarus multicinctus), sequence (P60615 whole entry, looked up): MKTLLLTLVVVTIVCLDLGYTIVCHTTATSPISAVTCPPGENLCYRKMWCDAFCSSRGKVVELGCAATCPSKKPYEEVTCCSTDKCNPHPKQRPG
Torsin-1A-interacting protein 1 (Homo sapiens), sequence (Q5JTV8 whole entry, looked up): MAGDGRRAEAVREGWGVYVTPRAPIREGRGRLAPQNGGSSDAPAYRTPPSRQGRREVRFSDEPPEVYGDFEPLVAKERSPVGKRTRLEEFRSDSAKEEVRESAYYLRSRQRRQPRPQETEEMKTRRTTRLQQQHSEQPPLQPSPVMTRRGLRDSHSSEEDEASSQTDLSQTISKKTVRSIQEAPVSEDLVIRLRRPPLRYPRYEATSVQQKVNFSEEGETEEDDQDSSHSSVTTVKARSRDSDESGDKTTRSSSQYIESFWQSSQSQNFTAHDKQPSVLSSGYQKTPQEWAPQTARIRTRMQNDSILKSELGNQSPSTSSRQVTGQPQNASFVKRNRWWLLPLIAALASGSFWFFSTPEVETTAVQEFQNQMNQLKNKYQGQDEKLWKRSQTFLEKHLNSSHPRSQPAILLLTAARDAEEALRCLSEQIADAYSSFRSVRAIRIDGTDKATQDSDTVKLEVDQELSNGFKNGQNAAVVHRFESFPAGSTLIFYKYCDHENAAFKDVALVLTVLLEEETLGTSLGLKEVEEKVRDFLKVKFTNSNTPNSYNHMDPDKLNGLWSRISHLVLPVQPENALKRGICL
Left-right determination factor 2 (Homo sapiens), sequence (O00292 whole entry, looked up): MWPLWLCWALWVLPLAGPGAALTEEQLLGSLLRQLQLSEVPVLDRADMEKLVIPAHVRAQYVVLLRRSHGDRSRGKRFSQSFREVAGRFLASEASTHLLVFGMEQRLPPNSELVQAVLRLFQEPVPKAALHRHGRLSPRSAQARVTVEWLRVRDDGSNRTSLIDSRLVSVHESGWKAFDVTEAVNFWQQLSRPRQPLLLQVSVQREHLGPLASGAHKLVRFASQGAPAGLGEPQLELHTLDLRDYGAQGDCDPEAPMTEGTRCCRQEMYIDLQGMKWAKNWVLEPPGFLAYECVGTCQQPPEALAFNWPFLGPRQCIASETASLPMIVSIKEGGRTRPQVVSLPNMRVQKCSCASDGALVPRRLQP

| Structure (SMILES) | composite z-score [1] | z-score [2] | composite z-score [3] | composite z-score [4] | composite z-score [5] | composite z-score [6] | composite z-score [7] | composite z-score [8] | composite z-score [9] | composite z-score [10] | composite z-score [11] | composite Z-score [12] | composite z-score [13] | composite z-score [14] | composite z-score [15] | composite z-score [16] | composite z-score [17] | composite z-score [18] | composite z-score [19] | composite z-score [20] |
| --- | --- | --- | --- | --- | --- | --- | --- | --- | --- | --- | --- | --- | --- | --- | --- | --- | --- | --- | --- | --- |
| N#Cc1ccc(C(O)C2C=CC3C(=O)NC(=O)C3N2Nc2ccccn2)cc1 (stereo not given) | 0.447 | -0.676 | 0.286 | 0.2 | -0.272 | -0.178 | 0.151 | 0.287 | -0.298 | 0.617 | 0.95 | -0.483 (inactive) | 0.0297 | -0.0907 | 0.854 | 0.767 | 0.711 | -0.106 | 0.31 | 0.468 |
| COc1cccc(OC)c1C(=O)O[C@H]1[C@@H]2OC(=O)[C@H](Cc3cccc(Br)c3)C/C=C/C[C@@H](Cc3cccc(Br)c3)C(=O)O[C@H]2[C@@H](OC)O[C@@H]1CO | 0.479 | -2.37 | 0.309 | -0.108 | -0.0545 | -0.0869 | 0.111 | 0.113 | 0.482 | 0.528 | 0.33 | 0.878 (inactive) | -0.122 | -0.105 | 0.628 | 1.2 | 0.56 | 1.06 | 0.351 | 0.293 |
| COCCOC(=O)N1C(=O)[C@@]2(c3cc(C#CC4(O)CCCCCC4)ccc31)[C@H](c1ccc(OCCO)cc1)N1[C@H](c3ccccc3)[C@H](c3ccccc3)OC(=O)[C@H]1[C@@H]2C(N)=O | 0.448 | -2.2 | 0.547 | 1.04 | -0.111 | -0.0472 | 0.199 | 0.53 | 1.73 | 1.9 | 0.119 | 0.189 (inactive) | 0.0876 | -0.0907 | 0.3 | 0.615 | 0.519 | 1.3 | 0.986 | 1.17 |
| C/C=C/CN(C(=O)C#Cc1ccccc1)[C@H](CO[Si](C)(C)C(C)(C)C)c1ccccc1 | 0.0833 | -0.944 | -0.594 | -0.855 | -1.76 | -0.286 | -0.372 | -0.338 | -0.721 | -2.16 | -0.907 | -0.357 (inactive) | -0.384 | -0.22 | 0.599 | 0.043 | -0.155 | 0.248 | -0.553 | -1.17 |
| COCCCN1C(=O)[C@@]2(Cc3ccccc31)c1ccccc1C(=O)N(Cc1ccccc1OC)[C@H]2c1ccc(CO)cc1 | -0.739 | -0.185 | -0.283 | 0.0145 | -0.0984 | 0.0759 | -0.138 | 0.417 | 0.145 | 0.212 | 0.345 | 0.449 (inactive) | -0.147 | -0.101 | 0.799 | 0.374 | 1.34 | -0.0726 | -1.21 | 0.254 |
| CCCC[C@H]1OB(O)C[C@H]2C1=C(C)C[C@H]1C(=O)C=CC(=O)[C@H]12 | 1.04 | -2.52 | 0.686 | -0.321 | -0.741 | -0.132 | 0.0278 | -0.109 | 0.0514 | 0.178 | -0.324 | -0.0764 (inactive) | 0.0159 | -0.106 | 0.011 | 0.423 | 0.121 | 1.04 | 0.821 | 0.544 |
| CCC(CC)C(O)C1C=CC2C(=O)N(C)C(=O)C2N1N1CCCCC1 (stereo not given) | 1.43 | -0.481 | 0.692 | 1.68 | -0.263 | 0.0229 | 0.0381 | 1.57 | 0.103 | 1.2 | 0.999 | -0.175 (inactive) | 0.499 | 0.0477 | 0.755 | 2.5 | 0.502 | 1.31 | 0.0277 | 1.13 |
| Cc1c(-c2ccc(-c3ccc(Cl)c(Cl)c3)o2)nc(-c2ccccc2)c2c1CO[Si]2(C(C)C)C(C)C | 0.296 | -0.403 | -0.487 | -0.179 | -0.0727 | -0.113 | 0.0326 | -0.103 | 0.125 | -0.0982 | 0.734 | -0.0877 (inactive) | -0.122 | -0.148 | 0.181 | 0.356 | -0.213 | 0.295 | -0.18 | 0.248 |
| CC(=O)NCCCC[C@@H]1NC(=O)[C@@H]2C[C@H](C(=O)NCCCCCC[N+](C)(C)C)[C@H](c3ccc(O)cc3)N2C1=O | 1.11 | 0.825 | 0.943 | -0.504 | -0.901 | -0.15 | 0.0278 | -0.347 | 0.343 | -0.659 | -0.78 | 0.0461 (inactive) | -0.0611 | -0.0173 | 0.188 | 1.17 | -0.414 | 0.992 | 0.965 | 0.301 |
| C=CCC(OC(C)=O)[C@@H]1[C@@H](N(Cc2cc3ccccc3o2)C(=O)Cc2ccc(OC)cc2)c2cc(OCCCO)ccc2N1C(=O)Cc1ccc(OC)cc1 (stereo not given in full) | -0.133 | 0.028 | -0.0735 | -0.211 | 0.158 | -0.0981 | -0.0626 | -0.303 | -0.0544 | 0.673 | -0.477 | -0.188 (inactive) | -0.0711 | -0.153 | 0.426 | -0.188 | 0.107 | -0.0765 | 0.208 | -0.395 |
| CCOC(=O)C1=CC[C@@H](c2ccccc2)N(S(=O)(=O)c2ccc(C)cc2)[C@H]1C#N | 0.894 | -1.76 | 0.116 | 0.906 | 0.658 | 0.0044 | -0.16 | -0.59 | 1.03 | -0.06 | 0.721 | 0.718 (inactive) | 0.213 | 0.0362 | 0.76 | 1.67 | 0.254 | 1.2 | -0.232 | 1.15 |
| O=C1C2C=CC(C(O)c3ccc([N+](=O)[O-])cc3)N(Nc3ccccc3)C2C(=O)N1c1ccccc1 (stereo not given) | 0.342 | 0.649 | -0.0424 | 0.0871 | -0.447 | -0.0512 | 0.284 | -0.175 | -0.175 | -0.0428 | 0.822 | -0.0589 (inactive) | 0.261 | -0.0591 | 0.77 | 1.42 | -0.163 | 0.594 | -0.225 | 0.49 |
| [N-]=[N+]=NCc1ccccc1[C@@H]1OC(c2ccc(OCCCO)cc2)=N[C@]1(Cc1ccccc1)C(=O)NCc1ccccc1 | 1.28 | -2.34 | 0.0086 | 1.87 | 0.237 | 0.0495 | 0.0181 | -0.489 | 1.12 | 0.688 | 0.937 | -0.04 (inactive) | 0.0774 | -0.0349 | 0.782 | 2.99 | 0.388 | 0.826 | -0.691 | 1.08 |
| COCCOC(=O)N1C(=O)[C@@]2(c3cc(C#CC4(O)CCCCCC4)ccc31)[C@H](C(=O)NC[C@H](O)c1ccccc1)[C@H]1C(=O)O[C@H](c3ccccc3)[C@H](c3ccccc3)N1[C@@H]2c1ccc(O)cc1 | -0.132 | -0.68 | 0.0174 | 1.37 | -0.112 | 0.0718 | -0.0055 | -0.111 | 1.14 | 1.61 | 0.456 | -0.275 (inactive) | -0.0362 | -0.0846 | 0.618 | 1.51 | 1.42 | 1.16 | -0.112 | 1.09 |
| COc1ccc([Si](C)(C)[C@@H]2[C@@H](CCO)O[C@]3(C(=O)N(Cc4ccccc4)c4ccc(N5C(=O)c6ccccc6Oc6ccccc65)cc43)[C@H]2C)cc1 | -0.175 | -4.15 | -0.75 | 0.417 | 0.925 | -0.208 | -0.0605 | -0.0541 | -0.361 | 0.367 | 0.208 | 0.304 (inactive) | -0.192 | -0.155 | -0.0035 | 0.981 | -0.0345 | -0.809 | -1.36 | 0.718 |
| COc1cccc(C[C@H]2C[C@@H](CO[Si](C(C)C)(C(C)C)C(C)C)N3C(=O)[C@@]4(C(C)=O)O[C@@]23[C@@H]2C(=O)N(C)C(=O)[C@@H]24)c1 | 1.04 | -2.81 | 0.901 | 0.05 | -0.587 | -0.0364 | 0.131 | 0.0974 | 0.272 | -0.378 | 0.166 | 0.544 (inactive) | -0.231 | -0.118 | 0.0137 | 0.332 | -0.316 | 0.984 | 0.908 | 0.117 |
